Screens from PubChem.
Shown are actives, neighbours in structure and some others; about 2.4% of the full set was active somewhere.
M1 PAM parental – nonselective calcium activators in parental CHO-K1 cells, primary screen, counter-screen for M1 PAM project, cell-based, Fluo-8 calcium fluorescence, full deck, 1536-well; ATP EC20; 0% at ATP EC20, 100% at ATP max; activation, % at 3 µM; 0.02% of 360,000 active; AID 602247, 2012;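 active means activation above the run cutoff, the mean activation of all test compounds plus 3 SD, cut at about 40% in these data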;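 further: peak over basal fluorescence ratio in a 140 s read after ATP addition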
CHRM1 antagonist – human M1 muscarinic receptor antagonists, primary screen, CHO-K1 cells, Fluo-8 calcium fluorescence, 1536-well. CHO-K1 hM1, ACh EC80 antagonist. inhibition, % at 3 µM. 1.3% of 360,000 active. AID 588852, 2011;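 active means percent inhibition above its own plate's cutoff, namely the mean of that plate's compound wells plus 3 SD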;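 further: peak over basal fluorescence ratio during 140 s after agonist addition; 0% = ACh EC80 plus DMSO and 100% = DMSO alone without agonist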
Target sequence (P11229 whole entry, looked up): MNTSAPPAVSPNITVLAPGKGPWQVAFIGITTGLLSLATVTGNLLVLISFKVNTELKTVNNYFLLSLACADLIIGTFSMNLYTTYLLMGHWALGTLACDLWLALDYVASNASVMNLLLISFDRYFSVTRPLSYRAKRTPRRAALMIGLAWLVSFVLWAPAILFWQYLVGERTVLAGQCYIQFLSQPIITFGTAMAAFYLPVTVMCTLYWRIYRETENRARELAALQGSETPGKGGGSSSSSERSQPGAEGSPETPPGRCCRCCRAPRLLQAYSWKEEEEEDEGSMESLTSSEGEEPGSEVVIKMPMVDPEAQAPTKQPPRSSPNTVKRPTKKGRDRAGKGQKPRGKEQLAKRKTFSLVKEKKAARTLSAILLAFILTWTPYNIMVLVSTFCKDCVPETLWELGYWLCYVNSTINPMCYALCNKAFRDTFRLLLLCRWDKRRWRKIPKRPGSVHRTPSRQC
M1 ag – human M1 muscarinic receptor agonists, primary screen, Fluo-8 calcium fluorescence, CHO-K1 cells, HTS. Muscarinic acetylcholine receptor M1 (Homo sapiens), P11229. CHO-K1 hM1, agonist mode; 0% DMSO, 100% acetylcholine EC100. activation, % at 3 µM. 0.33% of 360,000 active. AID 588814, 2011;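 active means activation above the run's mean compound activation plus 3 SD, cut at about 16% in these data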;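 further: peak over basal fluorescence ratio within a 140 s kinetic read after compound addition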
CHO-K1 Ca antag – M1 antagonist counterscreen hit in parental CHO-K1 cells | ATP-induced calcium, Fluo-8 fluorescence | inhibition, % at 3 µM | 0.6% of 360,000 active | AID 602250;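 active means inhibition above a per-plate cutoff, the plate's mean sample inhibition plus 3 SD, cut at about 24% in these data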;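 further: 0% = DMSO plus EC80 ATP and 100% = DMSO alone without ATP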
M1 ag parental – counter-screen for M1 agonists: effect in parental CHO-K1 cells; Fluo-8 calcium fluorescence; scaled to maximal ATP response, vehicle zero; activation, % at 3 µM; 0.48% of 360,000 active; AID 602248, 2012; in the data active means activation above about 15%;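 further: untransfected CHO-K1 host cells lacking M1 receptor as counterscreen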
M1 PAM – human M1 muscarinic receptor positive allosteric modulators, primary screen, CHO-K1 cells, Fluo-8 calcium fluorescence, 1536-well; Muscarinic acetylcholine receptor M1 (Homo sapiens), P11229; CHO-K1 hM1, ACh EC20; 0% = ACh EC20, 100% = maximal ACh; 0.088% of 360,000 active; activation, % at 3 µM; in the data active means activation above about 19%, passing the limit was not always enough
Active calls of the source: *.

SMILES	M1 PAM parental	CHRM1 antagonist	M1 ag	CHO-K1 Ca antag	M1 ag parental	M1 PAM
Cn1c(N)c(C(=O)CSc2nn(-c3ccc(F)cc3)c(=S)s2)c(=O)n(C)c1=O	-4	12	-4	-8	1	-6
CC(O)(C#CCN1CCCCCC1)c1ccccc1 (configuration not stated)	16	41*	-9	-5	4	-30
O=C(COC(=O)c1cc(S(=O)(=O)N2CCCC2)ccc1O)Nc1ccc(SC(F)F)cc1	14	10	5	12	15*	-4
O=C(COc1ccc(Br)cc1)N(Cc1nnc(-c2ccccc2Cl)o1)C1CC1	7	37*	-5	-6	5	-23
NC(=O)C1(N2CCCCC2)CCN(C(=O)CSc2nc3ccccc3s2)CC1	8	-11	-3	-11	1	3
CCOC(=O)C1CCC2(CC1)C(C#N)=C(N)Oc1n[nH]c(C)c12 (configuration not stated)	12	10	-2	5	2	-5
COc1ccc(C)cc1S(=O)(=O)N1CCN(C/C=C/c2ccccc2)CC1	-1	16	-7	-9	1	-11
COc1ccc(/C=C/C(=O)NC(=S)NNC(=O)c2cccs2)cc1	9	9	21*	-8	5	-10
Cc1cc(C)c2c(n1)nn1c(N3CCN(c4ccccc4)CC3)cc(C)nc21	-10	19	-6	33*	-1	-6
CC1(C(O)(C#CC[N+]2(C)CCCCC2)c2ccccc2)CCCC1 (configuration not stated)	-15	72*	-13	22	0	-32
Cc1c(C(=O)NCc2cccc(C(F)(F)F)c2)sc(=O)n1Cc1cccc(F)c1	-5	8	-5	3	0	-10
COc1cc(NC(=O)C(C)Oc2ccccc2)c(OC)cc1NC(=O)c1ccccc1 (configuration not stated)	-24	-12	4	24*	0	17
CCOC(=O)c1[nH]c2cc3c(cc2c1CCCN1C(=O)c2ccccc2C1=O)OCCO3	14	-13	-7	-5	0	4
OC[C@@H]1CN(Cc2ccc(-c3ccccc3)cc2)C[C@H](n2cnc3c(N4CCOCC4)ncnc32)O1	13	0	3	-5	10	-4
CCNCCOC(c1ccccc1)c1ccccc1	15	26*	-6	-8	1	-25
O=C(Nc1ccc(N2CCOCC2)cc1)c1cccc(S(=O)(=O)N2CCCC2)c1	7	34*	-11	-14	2	-29
C(=N\N1CCN(C(c2ccccc2)c2ccccc2)CC1)/c1ccc2c(c1)OCO2	8	17	-8	24*	-1	-15
CC1(OC(=O)C2CCCC2)C(=O)C=C2C=C(c3ccsc3)N(C3CCCCC3)C=C2C1=O (configuration not stated)	-6	10	-4	6	0	-12
COC(=O)c1cc(S(=O)(=O)N2CCN(c3cccc(C)c3C)CC2)c[nH]1	-3	34*	0	13	8	-21
CC1C(=O)N(Cc2cn(Cc3ccco3)nn2)CCS(=O)(=O)N1Cc1ccc(-c2ccccc2)cc1 (configuration not stated)	15	-16	-2	-17	0	11
CN(Cc1ccc(OC(F)F)cc1)C(=O)c1cccc(S(=O)(=O)N2CCN(c3ccccc3)CC2)c1	-22	46*	0	20	14	-20
CSc1nc(Oc2cccc(C(F)(F)F)c2)cc(C(F)(F)F)n1	12	-11	-1	-2	0	9
CC1CC(C)CN(C(=O)/C(=C\c2ccccc2)c2ccccc2)C1 (configuration not stated)	9	-6	-9	0	0	4
COc1ccc(C(CNC(=O)COc2ccc(Cl)c(C)c2)N2CCCCC2)cc1 (configuration not stated)	10	2	-5	-12	1	-5
Cc1cccc(N/C(=N/S(=O)(=O)c2ccccc2)c2ccccc2)n1	1	-9	-2	-9	0	7
SMILES	M1 PAM parental	CHRM1 antagonist	M1 ag	CHO-K1 Ca antag	M1 ag parental	M1 PAM
COc1ccc(Nc2ccnc3ccccc23)cc1	10	-9	25*	-9	0	0
Cc1ccc(/C=C/c2nc3ccccc3c(=O)n2CCc2ccccc2)cc1	-15	-10	-5	26*	0	6
COc1cccc(OC)c1C(=O)Nc1ccc(N2CCCC2)cc1	-18	31*	-7	-2	0	-19
Oc1ccccc1-c1cc(C(F)(F)C(F)F)[nH]n1	1	11	4	-11	9	-13
O=C(N/N=C/c1ccccc1C(=O)O)C(=O)N1CCCCC1	27	-6	-6	-4	19*	14
COC(=O)c1ccsc1NC(=O)CN1CCN(c2ccc(F)cc2)CC1	13	-23	-2	-14	2	1
CCOc1ccc(-n2c(=S)sc3c(=O)n(-c4ccc(F)cc4)c(SCC(=O)O)nc32)cc1	11	-4	-3	-13	0	3
COC(=O)/C=C1\SC(N2CCOCC2)=C(c2ccc(OC)cc2)C1=O	30	-13	-3	-25	1	8
Cc1ccccc1CS(=O)(=O)c1nnc([C@H](Cc2ccccc2)NC(=O)OC(C)(C)C)o1	9	2	-7	5	2	3
COc1ccc(NC(=O)c2cc3ccccc3cc2OC)cc1	4	-1	-5	-6	1	4
O=C1CC(c2ccc(O)c(O)c2)Oc2cc(O)cc(O)c21 (configuration not stated)	-12	-11	2	12	0	15
OC(CNC1Cc2ccccc2C1)c1ccccc1 (configuration not stated)	3	-3	16*	-18	2	3
